The subject of one experiment is AAK1. Conditions: concentration: 1 μM, replicates: in singlicate; n = 1.
The next experiment concerns ABL1-nonphosphorylated. As to conditions: concentration: 1 μM, replicates: in singlicate; n = 1.
A further experiment deals with ABL1-phosphorylated. Conditions: concentration: 1 μM, replicates: in singlicate; n = 1.
For the next experiment, the system named is ABL2. Conditions: concentration: 1 μM, replicates: in singlicate; n = 1.
The next experiment relates to T1, VPS34.
T1 construct: gene PIK3C3

Another experiment concerns T2, YANK2.
T2 construct: gene STK32B

The test system of experiment [1] is TYK2(JH1domain-catalytic).

Where only a bound is given, the exact number is not on record here.
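Wherever %Inh is given: KINOMEscan kinase panel screen.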
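Wherever Kd is given: kd values determined as follow-up on hits from a single-replicate KINOMEscan panel screen.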

Turning to `COc1cc(Nc2ccnc3ccc(C(F)(F)F)cc23)cc(OC)c1OC` [GW577382], the “%Inh” value is given as 8% in the experiment on AAK1, 27% in the experiment with ABL1-nonphosphorylated, 19% in the experiment on ABL1-phosphorylated and 28% with ABL2.
By Kd is commonly meant the free concentration of one partner at which half of the binding sites on the other are occupied at equilibrium, for simple one-to-one binding. A higher Kd goes with lower affinity. As for `Cc1nn2c(=O)cc(N3CCOCC3)nc2n1Cc1cccc(Cl)c1Cl` [GSK2342769], binding in the experiment on VPS34 was characterised by a dissociation constant (Kd) of 0.00043 µM. In addition, the “%Inh” value was 14% in the experiment with AAK1, 0% in the experiment with ABL1-nonphosphorylated, 0% with ABL1-phosphorylated and 9% with ABL2.
`CC(C)(C)c1ccc(C(=O)Nc2cn3cc(-c4ccccc4)ccc3n2)cc1`: the “%Inh” value in the experiment on AAK1 was 0%; in the experiment on ABL1-nonphosphorylated, 74%; in the experiment on ABL1-phosphorylated it was 55%; in the experiment with ABL2, 21%.
`Nc1ncnc2c1ncn2-c1cccc2ccccc12` [SKF-97184] gave a dissociation constant Kd in the experiment on YANK2 of more than 10 µM. Moreover, the “%Inh” value was found to be 0% with AAK1, 46% with ABL1-nonphosphorylated, 26% with ABL1-phosphorylated and 0% with ABL2.
In the experiment on ULK3, `COc1ccc(-c2coc3ccc(-c4nnc(SCc5cccc(C#N)c5)o4)cc23)cc1` yielded a Kd of more than 10 µM. Also, the “%Inh” value in the experiment on AAK1 was determined as 0%; in the experiment on ABL1-nonphosphorylated, 23%; in the experiment on ABL1-phosphorylated, 0%; in the experiment with ABL2, 0%.
`COc1cccc(-n2cnc3c(N)ncnc32)c1` [SKF-97416] registered a dissociation constant (Kd) in experiment [1] of more than 10 µM. The “%Inh” value is on record as 0% with AAK1, 56% in the experiment on ABL1-nonphosphorylated, 46% with ABL1-phosphorylated and 8% in the experiment with ABL2.
For `COc1cc(Nc2nccc(N3CCC(NC(=O)C4COc5ccccc5O4)C3)n2)cc(OC)c1OC` (centres unmarked) [GSK1379761], in that order: 1.5 µM, 66%, 0%, 0% and 3%.
With `CN(C)c1cc(-c2ccc3c(N)n[nH]c3c2)nc(N)n1` [GSK2219329], the Kd in the experiment on TXK and in the experiment on ZAK was more than 10 µM in each case. Moreover, the “%Inh” value with AAK1 came to 10%; in the experiment with ABL1-nonphosphorylated, 0%; in the experiment on ABL1-phosphorylated, 0%; in the experiment on ABL2, 0%.
Turning to `O=C(NCCNc1ccnc(Nc2ccc(F)cc2)n1)Nc1ccc2c(c1)OCO2` [GSK1379882], the equilibrium dissociation constant (Kd) with TXK and in the experiment with ZAK was more than 10 µM throughout. In addition, the “%Inh” value in the experiment on AAK1 came to 20%; in the experiment with ABL1-nonphosphorylated, 0%; in the experiment on ABL1-phosphorylated it was 0%; with ABL2 it was 0%.
With `CCc1nc(-c2cccc(C)c2)c(-c2ccncc2)s1`, the “%Inh” value in the experiment with AAK1 was 0%; in the experiment with ABL1-nonphosphorylated, 60%; with ABL1-phosphorylated it was 11%; in the experiment on ABL2 it was 6%.
For `CCc1ccc(-c2ccc3c(c2)-c2nn(C)cc2S(=O)(=O)N3C)cc1`, in that order: 19%, 31%, 0% and 0%.
For `Cc1c(Cn2c(C)nn3c(=O)cc(N4CCO[C@H](C)C4)nc23)cccc1C(F)(F)F` [GSK2373690], in that order: 0%, 0%, 2% and 24%.
In the case of `CCC(=O)c1c(-c2ccccc2)c2cc(Cl)ccc2c(=O)n1Cc1cc(S(C)(=O)=O)n(CCC(C)(C)O)n1`, the “%Inh” value in the experiment with AAK1 is 25%; in the experiment on ABL1-nonphosphorylated, 6%; with ABL1-phosphorylated, 3%; with ABL2, 9%.
Consider `CCn1c(-c2ccoc2)nc2cnccc21` [SB-733887], for which the “%Inh” value in the experiment on AAK1 is reported as 1%; in the experiment with ABL1-nonphosphorylated, 1%; with ABL1-phosphorylated, 17%; in the experiment with ABL2 it was 10%.
For the molecule `Nc1n[nH]c2nnc(-c3ccccc3)c(-c3ccccc3)c12` [GW554060], the “%Inh” value in the experiment on AAK1 amounted to 0%; with ABL1-nonphosphorylated, 0%; in the experiment with ABL1-phosphorylated, 0%; in the experiment with ABL2 it was 9%.
With `FC(F)(F)c1ccc(-c2ncn(CCCN3CCOCC3)c2-c2ccncc2)cc1` [SB-217780], the “%Inh” value worked out at 7% in the experiment with AAK1, 44% in the experiment with ABL1-nonphosphorylated, 0% in the experiment on ABL1-phosphorylated and 8% in the experiment on ABL2.
For `Cc1nnc(-c2ccc(C)c(-c3ccc(C(=O)O)cc3)c2)o1` [GW608005] the same measures were 0%, 0%, 0% and 0%.
Take `CCS(=O)c1ccc(-c2coc3ccc(-c4nnc(C)o4)cc23)cc1` (centres unmarked): the “%Inh” value is 0% in the experiment on AAK1, 27% with ABL1-nonphosphorylated, 0% with ABL1-phosphorylated and 0% with ABL2.
With `COc1cc2ncn(-c3cc(OCc4ccc(S(C)(=O)=O)cc4)c(C(N)=O)s3)c2cc1OC` [GW869979], the “%Inh” value in the experiment on AAK1 is recorded as 0%; in the experiment with ABL1-nonphosphorylated, 0%; with ABL1-phosphorylated, 13%; with ABL2, 14%.
For `CCCNC(=O)Nc1ccc(Oc2ncnc3ccn(C)c23)cc1`, the “%Inh” value in the experiment on AAK1 stood at 13%; in the experiment on ABL1-nonphosphorylated, 30%; in the experiment on ABL1-phosphorylated it was 6%; in the experiment on ABL2, 4%.
For `COc1cc(Nc2nccc(N3CCC(NC(=O)C(C)c4ccc(Cl)cc4)C3)n2)cc(OC)c1OC` (centres unmarked) [GSK1379757], in that order: 37%, 0%, 0% and 7%.
For `O=C1NC(=O)C(c2ccccc2)=C1Nc1cccc(O)c1` [SB-390534], in that order: 0%, 22%, 5% and 1%.
For `Cn1c(=O)c(F)c(Nc2ccc(I)cc2F)c2c(=O)n(OC[C@H](O)CO)cnc21`, in that order: 10%, 54%, 41% and 3%.
Regarding `COc1cccc(C2=C(N(C)c3ccccc3)C(=O)NC2=O)c1` [SB-334865], the “%Inh” value in the experiment with AAK1 is 0%; in the experiment on ABL1-nonphosphorylated, 5%; in the experiment on ABL1-phosphorylated, 3%; in the experiment on ABL2, 14%.
For `COc1ccc(-c2cc3c(C)nc(N)nc3n([C@H]3CC[C@H](OCCO)CC3)c2=O)cn1` the same measures were 0%, 0%, 0% and 0%.
For `Cc1ccc(Oc2ccc(Nc3ncnc4cc[nH]c34)cc2C)cn1` the same measures were 0%, 19%, 0% and 0%.
For the molecule `Nc1ncnc2c1ncn2-c1ccc(Cl)cc1` [AH2635], the “%Inh” value with AAK1, in the experiment with ABL1-nonphosphorylated, with ABL1-phosphorylated and with ABL2 was 0% throughout.
As to `COc1cc2ncn(-c3cc(OCc4ccncc4)c(C(N)=O)s3)c2cc1OC` [GSK336313], the “%Inh” value with AAK1 was 58%; with ABL1-nonphosphorylated, 0%; in the experiment with ABL1-phosphorylated, 7%; in the experiment on ABL2 it was 0%.
Consider `CCC(=O)c1c(-c2ccccc2)c2cc(Cl)ccc2c(=O)n1Cc1cc(C(=O)NC2CC2)n(C)n1`, for which the “%Inh” value with AAK1 is recorded as 20%; in the experiment with ABL1-nonphosphorylated, 20%; with ABL1-phosphorylated, 0%; with ABL2, 9%.
